# Key:
# Assay in all cases: DAPPL (digital affinity profiling via proximity ligation, sequencing); 10 mM Tris-HCl pH 7.5, 50 mM NaCl, 1 mM DTT, 4% glycerol, room temperature, 30 min; GST-TFs on glutathione beads, 16-mer random dsDNA library, 0.1% formaldehyde crosslink after washing; high values mean tight binding
# Settings in all cases: protein: recombinant; tags: N-terminal GST; dsDNA, one strand shown
# FLI1 = biological target: T1, FLI1 (Homo sapiens, UniProt Q01543 1-452)
# T1 sequence: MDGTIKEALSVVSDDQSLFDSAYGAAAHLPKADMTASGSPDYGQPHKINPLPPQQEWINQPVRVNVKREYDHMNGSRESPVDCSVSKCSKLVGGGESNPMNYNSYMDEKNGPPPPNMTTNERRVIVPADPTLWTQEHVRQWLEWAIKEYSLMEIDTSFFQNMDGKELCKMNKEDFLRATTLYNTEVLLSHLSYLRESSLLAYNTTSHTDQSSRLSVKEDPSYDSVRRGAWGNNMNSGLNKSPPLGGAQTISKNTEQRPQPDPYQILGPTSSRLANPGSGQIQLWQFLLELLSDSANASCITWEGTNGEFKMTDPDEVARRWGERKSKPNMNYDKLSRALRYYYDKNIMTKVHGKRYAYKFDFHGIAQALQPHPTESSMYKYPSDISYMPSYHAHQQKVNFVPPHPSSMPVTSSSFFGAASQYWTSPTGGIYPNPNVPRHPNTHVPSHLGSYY
# How it was run: (§1)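 In yeast, human transcription factors were expressed with a GST fusion, then pulled down on glutathione beads and given DNA barcodes. Pooled with a tag-only sample, they were exposed to 200 nmole of a 16-mer random double-stranded DNA library (Tris/NaCl/DTT/glycerol buffer, room temperature, 30 min), washed, crosslinked with 0.1% formaldehyde, proximity-ligated using BsaI/T4 ligase for 1 h at 37 °C, PCR-amplified and read on an Illumina NextSeq500. Each hexamer's frequency of reads for a factor, divided by the matching frequency for the tag-only sample, gives the binding signal.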
# ELK1 = biological target: T2, ELK1 (Homo sapiens, UniProt P19419 1-428)
# T2 sequence: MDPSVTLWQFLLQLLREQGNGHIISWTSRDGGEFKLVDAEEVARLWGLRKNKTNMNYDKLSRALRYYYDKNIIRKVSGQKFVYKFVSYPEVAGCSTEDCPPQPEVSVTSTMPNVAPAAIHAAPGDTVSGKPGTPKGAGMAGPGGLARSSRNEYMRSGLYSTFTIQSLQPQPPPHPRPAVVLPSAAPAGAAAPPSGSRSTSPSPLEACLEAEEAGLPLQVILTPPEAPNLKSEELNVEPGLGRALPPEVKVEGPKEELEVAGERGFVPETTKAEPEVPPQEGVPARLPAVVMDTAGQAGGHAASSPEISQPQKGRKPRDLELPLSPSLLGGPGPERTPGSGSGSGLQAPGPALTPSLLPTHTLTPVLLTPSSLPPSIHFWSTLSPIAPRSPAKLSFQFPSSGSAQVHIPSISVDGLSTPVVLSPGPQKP
# How it was run: as §1
# GABPA = biological target: T3, GABPA (Homo sapiens, UniProt Q06546 1-454)
# T3 sequence: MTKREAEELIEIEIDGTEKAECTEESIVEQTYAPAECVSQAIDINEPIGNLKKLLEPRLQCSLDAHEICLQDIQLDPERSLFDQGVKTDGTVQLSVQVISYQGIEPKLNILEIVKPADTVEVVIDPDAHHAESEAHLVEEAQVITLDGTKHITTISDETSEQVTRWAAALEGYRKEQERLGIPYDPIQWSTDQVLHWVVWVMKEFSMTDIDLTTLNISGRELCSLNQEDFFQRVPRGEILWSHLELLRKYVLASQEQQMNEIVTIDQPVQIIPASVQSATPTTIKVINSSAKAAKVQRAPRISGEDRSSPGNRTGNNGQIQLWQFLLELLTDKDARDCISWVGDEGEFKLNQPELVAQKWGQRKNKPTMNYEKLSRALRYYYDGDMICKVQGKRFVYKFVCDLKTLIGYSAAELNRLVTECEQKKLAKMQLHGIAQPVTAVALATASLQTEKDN
# How it was run: as §1
# ERG = biological target: T4, ERG (Homo sapiens, UniProt P11308 1-479)
# T4 sequence: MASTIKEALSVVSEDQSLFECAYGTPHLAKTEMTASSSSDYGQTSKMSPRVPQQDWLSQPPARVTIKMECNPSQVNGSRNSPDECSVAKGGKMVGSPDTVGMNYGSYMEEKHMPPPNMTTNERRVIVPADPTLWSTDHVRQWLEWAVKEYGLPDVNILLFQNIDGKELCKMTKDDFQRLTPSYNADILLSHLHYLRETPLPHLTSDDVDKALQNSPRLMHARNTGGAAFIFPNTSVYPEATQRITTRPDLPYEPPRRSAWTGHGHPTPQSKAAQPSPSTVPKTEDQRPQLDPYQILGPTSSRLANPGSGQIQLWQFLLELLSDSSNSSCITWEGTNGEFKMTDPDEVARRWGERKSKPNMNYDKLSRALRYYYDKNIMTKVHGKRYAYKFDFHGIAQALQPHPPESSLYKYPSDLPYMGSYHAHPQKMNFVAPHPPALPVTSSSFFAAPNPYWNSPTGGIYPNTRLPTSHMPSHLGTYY
# How it was run: as §1
# ELF1 = ELF1 (Homo sapiens, UniProt P32519 1-619)
# How it was run: as §1
# EHF = biological target: T5, EHF (Homo sapiens, UniProt Q9NZC4 1-300)
# T5 sequence: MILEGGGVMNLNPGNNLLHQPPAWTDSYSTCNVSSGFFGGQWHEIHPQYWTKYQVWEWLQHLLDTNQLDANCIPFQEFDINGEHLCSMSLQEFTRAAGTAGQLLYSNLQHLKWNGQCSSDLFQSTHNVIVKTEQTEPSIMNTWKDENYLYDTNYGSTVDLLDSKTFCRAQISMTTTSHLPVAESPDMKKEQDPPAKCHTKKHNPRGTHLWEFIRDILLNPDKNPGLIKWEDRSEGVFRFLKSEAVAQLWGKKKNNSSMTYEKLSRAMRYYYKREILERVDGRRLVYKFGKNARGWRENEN
# How it was run: as §1
# SPI1 = SPI1 (Homo sapiens, UniProt P17947 1-270)
# How it was run: as §1
# SPIB = SPIB (Homo sapiens, UniProt Q01892 1-262)
# How it was run: as §1
# ELK3 = biological target: T6, ELK3 (Homo sapiens, UniProt P41970 1-407)
# T6 sequence: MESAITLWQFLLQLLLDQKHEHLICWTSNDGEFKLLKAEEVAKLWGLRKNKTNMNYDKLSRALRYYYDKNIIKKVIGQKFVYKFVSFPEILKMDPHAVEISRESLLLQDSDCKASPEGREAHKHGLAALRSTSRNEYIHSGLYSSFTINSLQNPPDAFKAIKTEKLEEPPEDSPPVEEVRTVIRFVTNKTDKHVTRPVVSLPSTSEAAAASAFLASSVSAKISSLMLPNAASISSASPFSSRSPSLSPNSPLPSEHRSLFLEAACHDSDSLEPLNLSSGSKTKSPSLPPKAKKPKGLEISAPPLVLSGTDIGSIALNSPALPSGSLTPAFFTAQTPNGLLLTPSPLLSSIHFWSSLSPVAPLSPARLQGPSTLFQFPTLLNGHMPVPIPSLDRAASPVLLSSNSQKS
# How it was run: as §1
# Chain of SPIB (Q01892 whole entry): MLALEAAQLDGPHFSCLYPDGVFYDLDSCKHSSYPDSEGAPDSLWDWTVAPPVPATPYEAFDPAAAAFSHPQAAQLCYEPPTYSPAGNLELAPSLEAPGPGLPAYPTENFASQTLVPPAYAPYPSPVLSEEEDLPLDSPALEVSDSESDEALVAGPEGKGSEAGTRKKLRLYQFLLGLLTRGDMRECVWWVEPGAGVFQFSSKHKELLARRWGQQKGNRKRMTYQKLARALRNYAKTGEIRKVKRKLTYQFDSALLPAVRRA
# Chain of ELF1 (P32519 whole entry): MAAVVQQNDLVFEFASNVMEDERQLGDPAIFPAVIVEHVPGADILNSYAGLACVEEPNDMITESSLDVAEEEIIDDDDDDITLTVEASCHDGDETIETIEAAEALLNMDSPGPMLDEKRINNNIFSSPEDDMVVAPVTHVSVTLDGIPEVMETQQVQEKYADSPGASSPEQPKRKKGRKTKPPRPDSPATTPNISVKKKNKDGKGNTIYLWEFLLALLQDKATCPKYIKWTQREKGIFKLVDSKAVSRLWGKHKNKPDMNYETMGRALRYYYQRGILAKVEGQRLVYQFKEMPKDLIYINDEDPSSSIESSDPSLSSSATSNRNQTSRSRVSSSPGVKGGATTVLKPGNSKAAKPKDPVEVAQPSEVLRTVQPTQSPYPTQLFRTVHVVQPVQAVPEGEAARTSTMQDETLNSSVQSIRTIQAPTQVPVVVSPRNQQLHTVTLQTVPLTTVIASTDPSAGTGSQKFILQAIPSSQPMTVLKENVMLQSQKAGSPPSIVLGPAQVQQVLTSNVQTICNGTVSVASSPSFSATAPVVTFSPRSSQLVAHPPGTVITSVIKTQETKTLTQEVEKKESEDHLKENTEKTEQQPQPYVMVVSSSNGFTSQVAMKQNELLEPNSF
sequence,measurement,setting,value
TCCAAG,binding signal,FLI1,"1.16 fold enrichment (6-mer frequency, TF over GST control)"
same,binding signal,ELK1,"1.1 fold enrichment (6-mer frequency, TF over GST control)"
same,binding signal,GABPA,"1.16 fold enrichment (6-mer frequency, TF over GST control)"
same,binding signal,ERG,"1.02 fold enrichment (6-mer frequency, TF over GST control)"
same,binding signal,ELF1,"1.17 fold enrichment (6-mer frequency, TF over GST control)"
same,binding signal,EHF,"1.06 fold enrichment (6-mer frequency, TF over GST control)"
same,binding signal,SPI1,"1.03 fold enrichment (6-mer frequency, TF over GST control)"
same,binding signal,SPIB,"1.09 fold enrichment (6-mer frequency, TF over GST control)"
same,binding signal,ELK3,"1.08 fold enrichment (6-mer frequency, TF over GST control)"
